Screening results deposited in PubChem BioAssay by Sanford-Burnham Center for Chemical Genomics.
Shown are actives, neighbours in structure and some others; about 2.5% of the full set was active somewhere.
SKN-1 inh – suppressors of acrylamide-induced Pgst-4::GFP reporter in worms, primary screen, SKN-1 inhibitor project, whole organism, uHTS, GFP/RFP fluorescence ratio, strain VP596. C. elegans VP596 Pgst-4::GFP/RFP ratio, 24 h. inhibition, % at 21.8 µM. 360,000 compounds, 0.49% hits. AID 624304, 2012;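 active = interference check ratio from 0.5 to 1.5 plus GFP to RFP signal ratio inhibition reaching or exceeding a fixed threshold, cut at about 30% in these data, passing the limit was not always enough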
H9c2 protect – cardioprotection against H2O2-induced cell death, primary screen, uHTS, H9c2 cells, ATPLite luminescence | AID 588492, 2011 | H9c2 cardiomyocytes, H2O2 injury protection, 2 h | 360,000 compounds, 0.63% hits | protection from H2O2 cell death, % at 20 µM;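 active = compounds giving at least 50% protection of heart cells from peroxide-induced death in the single-dose screen, raw or plate-pattern-corrected value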
H9c2 TAG inh – inhibitors of triacylglycerol accumulation, primary screen, cell-based, uHTS, fluorescence, H9c2. H9c2 cells, Nile Red lipid (TAG) fluorescence; cells loaded with 200 µM oleic acid. inhibition, % at 12.5 µM. 230,000 compounds, 0.66% hits. AID 651582, 2012;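 active = pattern-corrected inhibition of lipid staining of at least 50% with the nuclear-stain viability signal not falling by more than 50%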
CRFR2-BP antag – antagonists of CRF-BP/CRF-R2 complex, primary screen, cell-based, HEK293, calcium dye fluorescence, uHTS. CRF-induced calcium fluorescence. inhibition, % at 11.8 µM. 350,000 compounds, 0.59% hits. AID 588475, 2011;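 active = inhibition of the ligand-induced calcium signal above about 50% at the single tested concentration, limit read from the data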
iPSC survival up – enhancers of single-cell hiPSC survival, primary screen, ATPlite luminescence; survival enhancement, % at 20 µM; 360,000 compounds, 0.044% hits; 100% = ROCK inhibitor wells, 0% = DMSO; in the data active = survival enhancement above about 18%;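 note: cells exposed to compounds for 16 hours before the ATP read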
CRFR2-BP ag – agonists of CRF-BP/CRF-R2 complex, primary screen, cell-based, HEK293, calcium dye fluorescence, uHTS. 350,000 compounds, 0.46% hits. activation, % at 13.2 µM. calcium dye fluorescence (FLIPR); percent of saturating CRF peptide response;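 active = activation of at least 50%, plus an integration ratio under a set limit after plate pattern correction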
Each line names hits and unclear results; the compound was inactive in the other large screens.

O=C(Nc1ccn(CCCNCc2ccc3c(c2)OCO3)c(=O)n1)OCc1ccccc1	CRFR2-BP antag 110.3
Cn1nc(C(C)(C)C)cc1C(=O)N1CCCCC1c1cc(C(=O)Nc2ccc3c(c2)OCO3)no1 (stereo not drawn)	none (no result: CRFR2-BP antag, CRFR2-BP ag)
CCN(CC(=O)Nc1c(F)cccc1F)C(=O)CCCSc1nc2ccccc2[nH]1	none
COc1ccc(NC(=O)N(C)[C@H]2C[C@H]3c4[nH]c5ccc(-c6ccc(OC)cc6)cc5c4CCN3C(=O)[C@H]2[C@H](C)O)cc1	none
CCn1c(SCC(=O)Nc2cc(C)on2)nnc1-c1ccncc1	none (no result: H9c2 TAG inh)
CCOCCCNC(=O)C(c1ccc(Cl)cc1)N1CCC2(CC1)OCCO2 (stereo not drawn)	SKN-1 inh 37.0
COC(=O)c1cccc(OCCCN2CCC(C(O)(c3ccccc3)c3ccccc3)CC2)c1	none (no result: H9c2 protect, H9c2 TAG inh, CRFR2-BP antag, CRFR2-BP ag)
Fc1cc(Cl)c(OCc2noc(-c3ccsc3)n2)c(Cl)c1	none
Cc1c(C)c2c(OCC(=O)NCC3CCC(C(=O)O)CC3)cc3c(c2oc1=O)CCC(C)(C)O3 (stereo not drawn)	none (no result: H9c2 TAG inh, CRFR2-BP antag, CRFR2-BP ag)
COCCCn1cnc2c(c1=O)c1nc3ccccc3nc1n2CCc1ccccc1	SKN-1 inh 36
O=C(Nc1nc(-c2ccccn2)cs1)c1ccc(Cl)s1	H9c2 TAG inh 54
O=c1c(Br)c(Br)cnn1-c1ccccc1	H9c2 TAG inh 90
N#Cc1c2ccccc2nc2ccccc12	none
Cc1noc(C)c1NC(=O)N(C)C[C@H]1OCc2cnnn2CCCC(=O)N([C@H](C)CO)C[C@H]1C	none (no result: H9c2 TAG inh, CRFR2-BP antag, CRFR2-BP ag)
CCN(CC(=O)Nc1ccc(NC(C)=O)cc1)C(=O)C1(c2ccc(Cl)cc2)CCC1	none
COc1ccc2c(C)cc(SCc3c(C)noc3C)nc2c1	CRFR2-BP antag 55.5 (no result: H9c2 TAG inh)
COc1cccc(NC(=O)N(C)C[C@H]2Oc3cc(C#Cc4ccncc4)ccc3S(=O)(=O)N([C@H](C)CO)C[C@H]2C)c1	none
Cc1cc(N2CCCCC2)nc(NCc2ccccc2)n1	none
COc1ccc(C(=O)O/N=C(/c2ccccc2)c2ccncc2)cc1OC	H9c2 protect 59
COc1ccc(S(=O)(=O)N(C)CC(=O)NC2CCCCC2)cc1OC	CRFR2-BP antag 51.4 (no result: H9c2 TAG inh)
O=c1cc(NCc2ccccc2)c2ccccc2o1	none
COc1cc2c(C#CCCO)c(-c3ccsc3)oc(=O)c2cc1OC	H9c2 protect 64
CN(C)CCCN(C(=O)CCc1ccccc1)c1nc2ccc(Br)cc2s1	H9c2 TAG inh 98
Cc1cccc(C)c1NC(=O)COC(=O)c1ccc([N+](=O)[O-])o1	none
CCN(CC)c1ccc(N=Nc2nn(C)c(C)c2[N+](=O)[O-])cc1	none
Cc1cccc(Nc2nc(-c3ccc(F)cc3)cs2)n1	none
COc1ccc(CC(=O)NNC(=O)c2ccc(Br)o2)cc1	none
CSCc1cc(C(=O)NC2CC2)c(N)s1	none (no result: H9c2 protect, H9c2 TAG inh, CRFR2-BP antag, iPSC survival up, CRFR2-BP ag)
C=CCOc1ccc(/C=C2\SC(=S)N(NS(=O)(=O)c3ccccc3)C2=O)cc1	CRFR2-BP antag 53 (no result: H9c2 TAG inh)
Cc1ccc(S(=O)(=O)N2[C@@H](CO)CO[C@H]2CC(=O)c2cccs2)cc1	none (no result: H9c2 protect, H9c2 TAG inh, CRFR2-BP antag, iPSC survival up, CRFR2-BP ag)
CCCC(=NCC(=O)O)C1=C(O)C(C(=O)OC)C(C)(C)CC1=O (stereo not drawn)	CRFR2-BP antag 61.2 (no result: H9c2 TAG inh)
Cc1ccc2nsnc2c1S(=O)(=O)N(Cc1cc2cccc(C)c2[nH]c1=O)CC1CCCO1 (stereo not drawn)	H9c2 protect 80 (no result: H9c2 TAG inh)
O=S(=O)(Nc1nc(-c2sccc2Cl)cs1)c1cc(Cl)ccc1Cl	CRFR2-BP antag 58.8
CC(C)(C)c1ccc(-n2nc(C#N)c(Cl)cc2=O)cc1	CRFR2-BP ag 51.3 (no result: H9c2 TAG inh)
Cc1cccc(C)c1NC(=O)CSc1nc(-c2ccco2)cc(C(F)(F)F)n1	none (no result: H9c2 TAG inh)
Cc1cccc(C(=O)O/N=C(\N)c2ccccn2)c1	SKN-1 inh 37 (no result: H9c2 TAG inh)
COc1ccc(OC)c(S(=O)(=O)N2c3ccccc3CC2C)c1 (stereo not drawn)	CRFR2-BP antag 53 (no result: H9c2 TAG inh)
O=C1CCCCC1Nc1ccc2ccccc2c1 (stereo not drawn)	none
COc1cc(C(=O)N/N=C/c2ccc(OC(=O)c3cccc(C)c3)c(OC)c2)ccc1O	H9c2 protect 58
O=C(O)c1ccc(-c2ccc(/C=c3/sc4nc5ccccc5n4c3=O)o2)cc1Cl	CRFR2-BP ag 118 (no result: H9c2 TAG inh)
CC(C)c1nnc(NC(=O)C2CCN(C(=O)Nc3ccccc3)CC2)s1	none (no result: H9c2 TAG inh)
CCOC(=O)C1=NN(C(=O)c2ccco2)C2(CC2)C1	H9c2 protect 71.7 (no result: H9c2 TAG inh)
Cc1ccc(NN2C(=O)C=C(c3ccc(Cl)cc3)C2=O)cc1	CRFR2-BP ag 61.3
CCNC(=O)C1(C)CCN(C(=O)c2c(F)cccc2F)C1 (stereo not drawn)	none (no result: CRFR2-BP antag, CRFR2-BP ag)
COc1ccc(NC(=O)CSc2nnc(N)s2)c([N+](=O)[O-])c1	CRFR2-BP antag 65
Cc1cc(N/C=C/C(=O)c2cccs2)ccc1F	none
O=S(=O)(Nc1ccc2c(c1)CCC2)c1cccs1	CRFR2-BP antag 52
COc1cccc(/C=N/NC(=O)c2cnccn2)c1O	H9c2 TAG inh 54
COc1cccc2cc(C(C)N(CCCN3CCOCC3)C(=S)Nc3ccc(C)c(C)c3)oc12 (stereo not drawn)	none
CC(C)(C)OC(=O)NCc1ccc(NC(=O)c2nc[nH]c2C(=O)NCCCCNC(=O)c2[nH]cnc2C(=O)Nc2ccc(CNC(=O)OC(C)(C)C)cc2)cc1	H9c2 protect 67
O=C(O)CC(C(=O)O)N1C(=O)/C(=C/c2ccc(-c3nc4ccccc4s3)o2)SC1=S (stereo not drawn)	CRFR2-BP antag 53.4 (no result: H9c2 TAG inh)
CC(NC(=O)Cc1ccc(NC2=NC3CS(=O)(=O)CC3S2)cc1)c1ccccc1 (stereo not drawn)	none
C/C(=N\NC(=O)c1ccc(NS(=O)(=O)c2cccs2)cc1)c1ccncc1	none
CN(C(=O)CCS(=O)(=O)c1ccc2c(c1)oc(=O)n2C)C1CCCCC1	CRFR2-BP antag 68 (no result: H9c2 TAG inh)
O=C(OCCN=C1NS(=O)(=O)c2ccccc21)c1cccs1	none
FC(F)(F)c1ccc(NCCc2ccccc2)nc1	none
CSc1ccc(/C=c2\s/c(=C\C(=O)C(C)(C)C)n(CC(=O)NCCC3=CCCCC3)c2=O)cc1	none (no result: H9c2 TAG inh)
CC(=O)c1c(C)[nH]c(C(=O)COc2ccc3ccc(=O)oc3c2)c1C	none
COc1cccc(/C=N/NC(=O)c2ccncc2)c1OC(=O)c1ccc(Br)cc1	H9c2 protect 55 (no result: H9c2 TAG inh)
